HepG2 viability: kills HepG2 cells in TGF-b inhibitor counter-screen. HepG2 CAGA-GFP viability, ATP luminescence, 18 h. Potency, µM (doses to about 46.1 µM), for inactives: at the top dose activity change, negative = cytotoxicity, actives largely listed as cytotoxic. hit rate 0.76% among 410,000. AID 588856
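HepG2 CAGA-GFP cells (1000/well, DMEM with 1% FBS) received compound, then TGF-beta at 500 pg/mL final, and were incubated 18 hours at 37 degrees C. Viability was read by CellTiter-Glo luminescence. Media-only wells were set as complete cell-killing and DMSO as no toxicity.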
ATXN2 expr inh: reduces ATXN2 reporter expression in HEK-293 cells; HEK-293 ATXN2-luciferase reporter, luminescence, 24 h; Potency, µM (series often up to 57 µM), without a hit: at the highest dose activity change, negative = inhibition, hits mostly inhibitors; hit rate 0.72% among 360,000; further: on the % scale 0 is the no-effect control and ±100 the full control effect; nearly all actives have a fitted effect of over 55% in size
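qHTS (up to 57 uM final) was run with 24 h compound exposure of reporter cells at 37 °C. Each well was multiplexed: SteadyGlo luminescence measured ATXN2-luciferase expression after a fluorogenic Gly-Phe-AFC viability readout (25 uM final).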
DT40 TDP1 no CPT: qHTS for Inhibitors of human tyrosyl-DNA phosphodiesterase 1 (TDP1): qHTS in cells in absence of CPT; Potency, µM (highest dose often 46.2 µM), for the others: at the highest dose activity change, negative = growth inhibition, actives largely listed as inhibitors; hit rate 15% among 420,000; DT40 Tdp1-/- hTDP1 cells, no CPT, ATP luminescence, 48 h; further: on the % scale 0 is the no-effect control and ±100 the full control effect; nearly all actives have a fitted effect of over 55% in size
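No-CPT arm: Tdp1-/-;hTDP1 DT40 cells (400/well) plus compounds, incubated ≥48 hr at 37 °C. Readout CellTiter-Glo luminescence.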
TGFb SMAD3 inh: inhibitors of TGF-b signaling; HepG2 CAGA-GFP TGF-b/SMAD3 reporter, GFP fluorescence, 18 h; TGF-beta stimulated, 500 pg/mL final; Potency, µM (titrated, usually from 46.1 µM), for the others: at the highest dose activity, negative = inhibition, usual class: inhibitors; hit rate 1.2% among 410,000; AID 588855; further: on the % scale 0 is the no-effect control and ±100 the full control effect; nearly all actives have a fitted effect of over 65% in size
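Inhibition of TGF-beta-driven CAGA-GFP reporter expression in HEPG2 cells is measured by cellular GFP fluorescence after 18 h stimulation with 500 pg/mL recombinant TGF-beta in 1% FBS medium at 37 degrees C.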
DT40 TDP1 CPT: growth inhibition of DT40 Tdp1-/-;hTDP1 cells with camptothecin (screen for TDP1 inhibitors); chicken DT40 Tdp1-/-;hTDP1 cells + 20 nM CPT, ATP luminescence, 48 h; Potency, µM (top dose mostly 46.2 µM), for the others: top-dose activity change, negative = growth inhibition, most hits filed as inhibitors; hit rate 12% among 420,000; AID 686979; further: on the % scale 0 is the no-effect control and ±100 the full control effect; nearly all actives have a fitted effect of over 55% in size
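Chicken DT40 Tdp1-/- cells stably complemented with human TDP1 were seeded at 400 cells/well in medium containing 20 nM camptothecin, exposed to pin-transferred compounds, and grown at 37 °C for at least 48 hr. Viability was read as ATP luminescence.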
ATXN viability: reduces viability in counter-screen for ATXN expression inhibitors | S2 cells (HEK-293 line with an ATXN2-luciferase reporter) viability, CellTiter-Fluor protease fluorescence, 24 h | Potency, µM (series often up to 56.7 µM), hits mostly cytotoxic | hit rate 0.49% among 400,000 | AID 651635; further: nearly all actives have a fitted effect of over 40% in size
An asterisk follows results filed as active; i = inactive; ? = inconclusive; · = no result shown. An excerpt weighted towards active compounds, which were near 17% of everything screened. The call rests on the fitted dose curve; in most records, active means well fitted curve in the direction sought with a large enough effect; inconclusive means small, poorly fitted or top-dose-only effect, or another doubt; inactive means no such curve, though single readings can be large; an effect the other way counts as inactive or inconclusive. Potency means the concentration at half of the fitted maximal effect.

SMILES	HepG2 viability	ATXN2 expr inh	DT40 TDP1 no CPT	TGFb SMAD3 inh	DT40 TDP1 CPT	ATXN viability
Cc1ccc2oc3c(c(=O)c2c1)C(c1cccc(O)c1)N(Cc1ccccc1Cl)C3=O (stereo not drawn)	-15%	8%	18µM*	5%	?	i
CCN(CC)C(=O)C1CCCN(c2ccc([N+](=O)[O-])cc2[N+](=O)[O-])C1 (stereo not drawn)	5%	·	?	1%	-15%	?
COc1ccc(C(=O)C[n+]2ccc(Cl)c3ccc(Cl)cc32)cc1	7%	·	7.9µM*	0%	7.9µM*	·
COc1cccc(-c2nn(C)c3sc(C(=O)NCc4ccc(OC)cc4OC)cc23)c1	-26%	-13%	?	3%	?	i
CCN(CC)CCN(C(=O)c1ccc2c(c1)CCCC2)c1nc2ccc(OC)cc2s1	-42%	-24%	?	?	18µM*	i
Cc1ccc(CN2Cc3cccc4c3[C@@H](CC2=O)[C@H](O)[C@H](O)C4)cc1	-10%	6%	-7%	?	-3%	i
Cc1ccccc1Cn1c(=O)n(CC2CCC(C(=O)N3CCOCC3)CC2)c(=O)c2sccc21 (stereo not drawn)	-1%	8%	?	12%	?	i
COc1ccc(-c2nc(C(=O)Nc3cccc(C(C)=O)c3)nn2-c2ccc(Cl)cc2)cc1	-2%	-5%	?	-14%	?	i
CC[C@@H](C)[C@H]1O[C@]2(CC[C@@H]1C)C[C@@H]1C[C@H](C/C=C(/C)[C@H](O[C@@H]3C[C@H](OC)[C@H](O[C@@H]4C[C@H](OC)[C@@H](O)[C@H](C)O4)[C@H](C)O3)[C@@H](C)/C=C\C=C3CO[C@@H]4[C@H](O)C(C)=C[C@@H](C(=O)O1)[C@]34O)O2 (tested in a mixture with another compound)	·	·	?	·	12µM*	·
COc1cccc(C(=O)C2CCCN(C(=O)c3ccccn3)C2)c1 (stereo not drawn)	0%	0%	4%	-13%	-11%	i
O=c1[nH]cc(S(=O)(=O)c2ccccc2)[nH]1	0%	-24%	?	13%	?	i
Cc1ccc(NC(=O)CN2C(=O)c3ccccc3S2(=O)=O)c(C)c1	15%	-17%	29%	4%	-21%	i
COc1ccc(C(C(=O)NC2CCCCC2)N(C(=O)CCl)c2cccc(Cl)c2)cc1 (stereo not drawn)	11µM*	6.3µM*	1.8µM*	?	2.3µM*	7.1µM*
O=C(Nc1ccc(Br)cc1)c1ccc(F)c(S(=O)(=O)NCc2cccs2)c1	-12%	-23%	21µM*	?	15µM*	i
CC(C)COC(=O)Nc1nnc(SCCOc2ccccc2)s1	-25%	1%	-9%	-28%	-11%	i
COc1ccc(N(Cc2cccs2)C(=O)c2ccc(Br)o2)cc1	-4%	·	18µM*	-50%	15µM*	·
O=C(O)C(CCc1ccccc1)(Cc1ccccc1)C(=O)O	3%	13%	0%	-4%	-22%	i
CCc1ccccc1Cn1c(=O)oc2cccnc21	-15%	-9%	3%	16%	1%	i
CC(=O)c1c(C)[nH]c(C(=O)CN(C)CC(=O)Nc2ccccc2Cl)c1C	-11%	-16%	21µM*	0%	?	i
Cc1oc(-c2ccc3c(c2)OCCO3)cc1C(=O)NC(Cc1ccccc1)C(=O)O (stereo not drawn)	-4%	22%	-9%	22%	-13%	?
Cc1ccc(NC(CNS(=O)(=O)c2ccc(Cl)cc2)c2ccccc2)cc1 (stereo not drawn)	-83%	?	23µM*	?	21µM*	i
CCOC(=O)CSc1nc2c(sc3ccccc32)c(=O)n1CCc1ccccc1	-1%	-4%	?	?	-18%	i
COc1ccc(NC(=O)C2CCN(S(=O)(=O)c3cccc(-c4noc(C)n4)c3)CC2)cc1OC	-28%	-14%	21µM*	?	?	i
O=C(NC1CCN(Cc2ccc(Cl)cc2Cl)CC1)c1ccccc1	-13%	0%	18µM*	0%	21µM*	i
O=C1C(C2=C(O)c3ccccc3C2=O)=Nc2ccccc21	11µM*	?	15µM*	268%	10µM*	?
SMILES	HepG2 viability	ATXN2 expr inh	DT40 TDP1 no CPT	TGFb SMAD3 inh	DT40 TDP1 CPT	ATXN viability
CCCc1nc(SCC(=O)c2ccc(OC)cc2)c2ccccc2n1	-25%	-9%	?	-17%	?	?
CC1(C(=O)NS(=O)(=O)C2CC2)CCCN(C(=O)/C=C/c2ccccc2)C1 (stereo not drawn)	3%	10%	15µM*	-3%	?	i
CCOC(=O)C(C)Sc1nnc(-c2c[nH]c3ccccc23)n1C (stereo not drawn)	-3%	1%	?	-6%	?	i
Cc1cc(O)cc(O)c1/C=N/NC(=O)c1ccc2c(c1)OCCO2	-18%	·	6.5µM*	-1%	5.8µM*	i
COc1ccccc1Nc1nn2c(=O)c3ccc(C(=O)NCc4cccs4)cc3nc2s1	-6%	·	16µM*	-16%	13µM*	·
O=C(O)COc1ccc(NC(=O)c2ccc3c(c2)C(=O)N(C2CCCCC2)C3=O)cc1	-7%	7%	9%	-1%	9%	i
CCOC(=O)c1c(C)[nH]c(C(=O)N(C)Cc2cccc(OC)c2OC)c1C	-9%	-11%	?	-11%	?	i
CCOc1ccc(N2C(=O)C(c3ccccc3)=C(c3nc4ccccc4s3)C2NC(C)=O)cc1 (stereo not drawn)	-5%	16%	16µM*	5%	?	i
COc1ccccc1C(=O)NCc1nc2cccnc2n1Cc1ccc(F)cc1	-5%	·	?	0%	-24%	·
Cc1ccc(C(C)C)c(OCC(=O)Nc2ccc(N3CCOCC3)cc2N2CCOCC2)c1	-1%	-12%	18µM*	6%	23µM*	?
Cc1ccccc1NCC(=O)N/N=C/c1c(C)c(C(=O)c2ccc(Cl)cc2)n2ccccc12	-27%	-2%	16µM*	-6%	16µM*	?
CN(C)c1ccc(-c2nc3ccccn3c2Nc2ccc3c(c2)OCCO3)cc1	-8%	·	?	·	21µM*	·
Cc1ccc(N2CC(c3nnc(NC(=O)c4ccco4)s3)CC2=O)cc1C (stereo not drawn)	4%	4%	-19%	-39%	?	i
CC/C(=N/N=C(/CC)c1ccc(O)cc1)c1ccc(O)cc1	4%	·	8.2µM*	8%	15µM*	i
C/C(CC(=O)Nc1ccc(F)cc1)=N\NC(=O)COc1ccccc1	7%	-9%	-6%	3%	-3%	i

Screening data as filed in PubChem.
